# Compound activity deposited in PubChem BioAssay by National Center for Advancing Translational Sciences (NCATS).
# IMPase Li inh: cell-permeable IMPase inhibitors with lithium potentiation; Potency, µM (titrated, usually from 59.4 µM), actives largely listed as inhibitors; CHO-M1 cells, IP1 TR-FRET (IP-One), carbachol + lithium; 210,000 compounds, 0.35% hits;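 note: IP1 builds up when IMPase is blocked and the TR-FRET signal falls; nearly all actives have a fitted effect of over 50% in size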
#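 Steps: plate 2000 CHO-M1 cells per well and culture 16–30 h; add compound and lithium; incubate 30 min, 37C; add d2-IP1 tracer and Eu cryptate anti-IP1 antibody in lysis buffer; read after 10 min at room temperature.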
# GoLoco inh red: blocks human Gai1 binding to RGS12 GoLoco peptide, red readout | Potency, µM (titrated, usually from 61.6 µM), actives largely listed as inhibitors | 230,000 compounds, 0.44% hits | P63096 | Gai1:RGS12 GoLoco peptide FP, rhodamine, 10 min | AID 880; active = well fitted inhibition curve with a large enough effect, not every such curve was filed as active; inactive = no such curve, though single readings can be large or run the other way; note: nearly all actives have a fitted effect of over 30% in size
# NPSR antag: neuropeptide S receptor (human) antagonism, cAMP; Q6W5P4; CHO-NPSR cells, cAMP TR-FRET, antagonist mode; Potency, µM (top dose mostly 38.3 µM), usual class: inhibitors; 220,000 compounds, 1% hits; AID 1461; note: nearly all actives have a fitted effect of over 50% in size
# Tb PFK inh: T. brucei PFK enzyme inhibition; 330,000 compounds, 0.17% hits; Potency, µM (doses to about 57.5 µM), hits mostly inhibitors; O15648; T. brucei PFK, ADP-Glo luminescence; note: nearly all actives have a fitted effect of over 60% in size
# Target sequence (O15648 whole entry, looked up): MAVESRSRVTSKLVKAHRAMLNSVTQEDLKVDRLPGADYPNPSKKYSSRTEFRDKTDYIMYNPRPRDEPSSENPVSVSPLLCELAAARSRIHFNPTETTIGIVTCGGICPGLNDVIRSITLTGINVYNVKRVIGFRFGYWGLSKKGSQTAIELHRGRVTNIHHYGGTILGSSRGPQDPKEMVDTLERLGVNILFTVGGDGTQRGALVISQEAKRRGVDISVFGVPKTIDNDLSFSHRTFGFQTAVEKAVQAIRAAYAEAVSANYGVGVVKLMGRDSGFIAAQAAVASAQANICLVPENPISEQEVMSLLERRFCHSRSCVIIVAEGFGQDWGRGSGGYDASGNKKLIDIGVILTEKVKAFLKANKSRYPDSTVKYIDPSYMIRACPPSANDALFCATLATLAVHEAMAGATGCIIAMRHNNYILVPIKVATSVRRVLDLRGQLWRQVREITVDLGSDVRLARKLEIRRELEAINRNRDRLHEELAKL
#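 In TEA buffer at pH 8.0 with 5 mM MgCl2, enzyme (1.25 nM) converted F6P (0.5 mM) and ATP (0.1 mM) for 45 min at room temperature. ADP product was read by luciferase luminescence.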
# MBNL1-CUG inh: blocks human MBNL1 binding to CUG repeat RNA; Q9NR56; TR-FRET MBNL1-His/biotin-(CUG)12 binding, 665/545 ratio; Potency, µM (doses to about 57.5 µM), actives largely listed as inhibitors; 280,000 compounds, 0.036% hits; active = well fitted inhibition curve with a large enough effect in the signal ratio, with a control signal flat, not every such curve was filed as active; inconclusive = small, poorly fitted or top-dose-only effect, or effect the other way, or a change in a side signal; inactive = no such curve, though single readings can be large or run the other way; the % refers to the signal ratio
#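 TR-FRET between His-tagged MBNL1 and biotin-(CUG)12 RNA, detected with Tb anti-His antibody (0.055 ng/ul) and streptavidin-XL665 (5 nM), 60 min at room temperature. Compounds titrated 92 nM to 58 uM; 665/545 nm ratio normalized to buffer and complex controls.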
# A number is an active result; i = inactive; ? = inconclusive; nt = no result given; [ ] = another dose, or the depositor's remark. Shown is part of a subset that was picked to be rich in hits. Unless noted, calls come from the whole dose curve; as a rule, active = well fitted curve in the direction sought with a large enough effect; inconclusive = small, poorly fitted or top-dose-only effect, or another doubt; inactive = no such curve, though single readings can be large; an effect the other way counts as inactive or inconclusive.
SMILES,IMPase Li inh,GoLoco inh red,NPSR antag,Tb PFK inh,MBNL1-CUG inh
COc1ccccc1-c1cc(-c2ccccc2)nc(SC(C(N)=O)c2ccccc2)c1C#N (stereo not drawn),7.94µM,i,?,i,i
CC(=O)C1=C(O)C(=O)N(c2cccnc2)C1c1ccc(Cl)cc1 (stereo not drawn),6.3µM,i,i,i,i
Cc1ccc(S(=O)(=O)NC(=O)O[C@@H]2C(=O)c3cc(Br)ccc3O[C@H]2c2ccc3c(c2)OCO3)cc1,i,i,nt,nt,nt
Cn1c(=O)c2c(SCc3c(F)cccc3Cl)nc(CC(C)(C)C)nc2n(C)c1=O,i,i,10µM,i,i
COc1cccc2c(=O)n(CC(=O)Nc3ccc(F)cc3)ccc12,?,i,i,i,i
CCOC(=O)c1nc2sc(C)c(C)c2c(=O)[nH]1,i,i,i,i,i
CC1=NC(=O)C(N=Nc2cccc(C(=O)O)c2)N1c1ccccc1 (stereo not drawn),i,20µM,i,i,?
CCCCn1c(NC(=O)c2ccco2)c(S(=O)(=O)c2ccc(C)cc2)c2nc3ccccc3nc21,?,i,i,i,i
Cc1csc(N/N=C/c2ccc(O)c([N+](=O)[O-])c2)n1,i,i,10µM,?,?
N#CC1(C#N)COC23CCCCC2C1(C#N)C(=N)O3 (stereo not drawn),i,0.89µM,i,i,?
Cc1cc(C)c(NC(=O)CSc2nc3ccc(N4C(=O)c5ccccc5C4=O)cc3s2)c(C)c1,i,i,i,i,i
Cc1ccc2nc(NC(=S)NC(=O)c3ccco3)sc2c1,12.6µM,i,i,i,i
CC[n+]1cc(-c2ccccc2)nc(N2CCOCC2)n1,i,7.1µM,i,i,?
Cc1cc(=O)oc2cc(OCCCN3C(=O)c4ccccc4C3=O)ccc12,i,i,i,i,?
CS(=O)(=O)Nc1ccc(-c2cn3cccnc3n2)cc1,nt,nt,nt,i,?
Cc1cccnc1Sc1c([N+](=O)[O-])ncn1C,i,i,i,i,i
Cn1c(N)c(C(=O)COC(=O)c2ccc(OC(F)F)cc2)c(=O)n(C)c1=O,nt,nt,nt,i,nt
Cc1sc(NC(=S)NC(=O)CCc2ccccc2)c(C(N)=O)c1C,11.2µM,i,i,i,nt
CCN1c2ccccc2N(C)C1(C)c1ccccc1 (stereo not drawn),i,8.91µM,i,i,?
N#C/C(=C/c1ccc(N2CCCCCC2)o1)c1cccc(F)c1,i,i,6.3µM,i,i
Cn1c(=O)c2c(SCC(N)=O)nc(CC(C)(C)C)nc2n(C)c1=O,i,i,i,i,i
O=C(NC(=S)N1CCCC(C(F)(F)F)C1)c1ccc(F)cc1 (stereo not drawn),nt,nt,nt,i,i
N#Cc1cnn2c(N)c(-c3ccc(Cl)cc3)cnc12,11µM,i,i,i,i
CC(c1ncncc1F)[C@](O)(Cn1cncn1)c1ccc(F)cc1F (stereo partly drawn),nt,i,nt,nt,nt
CC(C)(C)c1ccc(C(=O)CCCN2CCC(OC(c3ccccc3)c3ccccc3)CC2)cc1,nt,i,nt,nt,nt
SMILES,IMPase Li inh,GoLoco inh red,NPSR antag,Tb PFK inh,MBNL1-CUG inh
CCOc1ccc(/C(O)=C2/C(=O)C(=O)N(CCOCCO)C2c2ccccc2)cc1 (stereo not drawn),11µM,i,i,i,i
CCOc1ncccc1C(=O)OCC(=O)Nc1cc(C(=O)OC)ccc1C(=O)OC,i,i,i,i,i
CCCCc1nc2c(c3c1C[C@H](C)OC3)CN(S(=O)(=O)c1ccc(NC(C)=O)cc1)CC2,i,i[14.2 µM],nt,nt,nt
C=C1C(=O)C=C2CN(C(=O)c3ccccc3)[C@@](Cc3ccc(F)cc3)(C(=O)OC)[C@@H]12,i,i,1.58µM,i,i
CC(C)OC(=O)CNc1n[nH]c(=S)[nH]c1=O,11µM,i,?,i,i
COC(=O)/C=C/c1cc(O)ccc1O,i,2.8µM,nt,nt,nt
CCc1cccc(CC)c1NC(=O)CSc1nc2ccc(N3C(=O)C4C(C3=O)[C@H]3C=C[C@@H]4C3)cc2s1 (stereo partly drawn),i,2µM,i,i,i
Cc1ccc(NC(=O)c2cccc(S(=O)(=O)N3CCN(c4ccc(F)cc4)CC3)c2)nc1,nt,nt,nt,i,i
COc1cc(/C=C/C(=O)c2ccc(Cl)s2)cc(OC)c1O,i,i,10µM,i,?
COc1ccc(OC)c(NC(=O)c2ccc(NC3=NC4CS(=O)(=O)CC4S3)cc2)c1 (stereo not drawn),nt,nt,nt,i,i
CCc1cccc(C)c1NC(=O)CSc1nc(-c2ccccc2F)nc2nc[nH]c12,?,i,i,i,?
CC1CN(S(=O)(=O)c2ccc(Cl)c(C(F)(F)F)c2)CC(C)O1 (stereo not drawn),10µM,i,i,i,i
CCn1c(=S)[nH]c2c(c1=O)C(C)(C)Cc1ccccc1-2,4.5µM,i,?,i,i
CCOC(=O)CCc1c(C)nc2cc(-c3ccccc3OC)[nH]n2c1=O,i,i,i,i,i
CC(C)(C)c1cc(-c2csc(Nc3ccccc3)[n+]2Cc2ccc(C(=O)O)cc2)cc(C(C)(C)C)c1O,nt,i,13µM,i,i
CCCN1CCN(C(=O)C2CCN(c3ncnc4c3nc3n4CCCCC3)CC2)CC1,nt,nt,nt,i,i
CCn1c(C)[n+](CCCS(=O)(=O)[O-])c2cc(Cl)c(Cl)cc21,i,4µM,i,i,i
O=c1[nH]c(=S)c2c(n1-c1ccccc1)CCC2,10µM,i,?,i,i
CN1c2ccccc2N(C)C1(C)c1ccccc1,i,1.26µM,i,i,nt
COc1cccc(Nc2ncc3nc(-c4ccc(F)cc4)c(=O)n(CCC#N)c3n2)c1,i,i,nt,nt,nt
COc1ccc(-c2cc(-c3ccc(O)cc3)nc(N)c2C#N)cc1,nt,nt,nt,i,i
COC(=O)C1=C(C)NC(C)=C(C(=O)OCCN(C)Cc2ccccc2)C1c1cccc([N+](=O)[O-])c1 (stereo not drawn),i,i,10µM,i,i
CN(C(=O)CSc1nnc(CNC(=O)c2ccccc2)o1)c1ccccc1,nt,nt,nt,i,i
CCOC(=O)c1sc(=NC(=O)c2ccc(S(=O)(=O)N(C)c3ccccc3)cc2)n(C)c1C,i,i,3.2µM,i,?
CCc1[nH]nc(C(=O)NC2CCCc3c2cnn3-c2cc(C)cc(C)c2)c1C (stereo not drawn),nt,nt,nt,i,i
SMILES,IMPase Li inh,GoLoco inh red,NPSR antag,Tb PFK inh,MBNL1-CUG inh
CCOC(=O)C1=C(C)NC(C)=C(C(=O)OCCNC(=O)c2cccnc2)C1c1cccc([N+](=O)[O-])c1 (stereo not drawn),i,i,i,i,?
COc1ccc(C2/C(=C(\O)c3ccc4c(c3)OCCO4)C(=O)C(=O)N2Cc2cccnc2)cc1 (stereo not drawn),nt,nt,nt,i,i
N#CC12COC3(CCCCC3C1(C#N)C#N)OC2=N (stereo not drawn),nt,i,i,i,i
Cc1ccc(S(=O)(=O)O/N=C2\CCCc3ccccc32)cc1,i,i,i,i,i
O=C(O)COc1ccc2nsnc2c1Cl,i,i,13µM,i,?
CN(CC(=O)Nc1ccc(F)c(F)c1F)C(=O)C1COc2ccccc2O1 (stereo not drawn),nt,nt,nt,i,nt
O=C(NCc1cccnc1)/C(=C/c1ccc(-c2cccc(Cl)c2)o1)S(=O)(=O)c1ccccc1,i,i,5µM,i,i
